Bioassay records deposited in PubChem BioAssay by The Scripps Research Institute Molecular Screening Center.
MOR-DOR inv ag: mu-delta opioid heterodimer inverse agonism. hit rate 0.21% among 340,000. cell-based MOR-DOR heterodimer luminescence. inhibition, % at 9.3 µM; in the data active = inhibition above about 22%, passing the limit was not always enough
Target sequence (P35372 whole entry, looked up): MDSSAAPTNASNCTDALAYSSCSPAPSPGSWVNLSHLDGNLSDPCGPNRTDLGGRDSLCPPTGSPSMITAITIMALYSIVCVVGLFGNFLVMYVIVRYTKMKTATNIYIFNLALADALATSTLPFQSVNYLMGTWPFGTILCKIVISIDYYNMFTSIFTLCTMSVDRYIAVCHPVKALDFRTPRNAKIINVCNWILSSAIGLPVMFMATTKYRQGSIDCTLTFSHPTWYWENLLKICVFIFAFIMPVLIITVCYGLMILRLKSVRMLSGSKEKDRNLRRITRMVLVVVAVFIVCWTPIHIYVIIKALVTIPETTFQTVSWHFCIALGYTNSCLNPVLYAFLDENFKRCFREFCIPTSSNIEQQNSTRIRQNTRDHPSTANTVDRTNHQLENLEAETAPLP
Target sequence (P41143 whole entry, looked up): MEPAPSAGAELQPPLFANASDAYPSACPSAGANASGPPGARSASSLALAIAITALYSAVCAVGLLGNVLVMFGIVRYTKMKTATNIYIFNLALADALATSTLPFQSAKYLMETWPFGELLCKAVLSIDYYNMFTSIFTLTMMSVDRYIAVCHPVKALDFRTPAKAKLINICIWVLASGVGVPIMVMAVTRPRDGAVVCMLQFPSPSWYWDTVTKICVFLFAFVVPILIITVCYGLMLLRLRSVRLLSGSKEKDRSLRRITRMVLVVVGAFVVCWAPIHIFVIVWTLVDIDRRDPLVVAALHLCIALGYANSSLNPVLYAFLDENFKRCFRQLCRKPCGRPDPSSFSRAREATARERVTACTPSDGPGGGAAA
OPRM1-OPRD1 ag: agonists of human mu-delta opioid receptor heterodimerization | P35372+P41143 | cells, OPRM1-OPRD1 heterodimerization, luminescence | activation, % at 9.3 µM | hit rate 0.3% among 340,000 | AID 504326; in the data active = activation above about 18%
HTR5A inv ctr: counter-screen for OPRM1-OPRD1 inverse agonists: human HTR5A inverse agonism. HTR5A cell line, luminescence. inhibition, % at 9.3 µM. AID 504634. hit rate 0.083% among 340,000; in the data active = inhibition mostly above about 23%, no sharp cut-off; inactive = mostly below about 18%
HTR5A ag: counter-screen for OPRM1-OPRD1 agonists: human HTR5A agonism. activation, % at 9.3 µM. AID 504692. P47898. HTR5A agonist assay, luminescence, cell-based. hit rate 0.61% among 340,000; in the data active = activation mostly above about 9.5%, no sharp cut-off; inactive = mostly below about 7.6%
Each line names hits and unclear results; the compound was inactive in the other large screens. Most compounds without a hit are left out; they make up all but 1.1% or so of the library.

O=C(NCc1ccc2c(c1)OCO2)c1cc(-c2ccncc2)nc2ccccc12	none
Cn1c(-c2ccc(-c3ccccc3)cc2)c[nH]c1=S	MOR-DOR inv ag 41, HTR5A inv ctr 46
CC(=O)N/C(=C\c1ccccc1)C(=O)OCc1cccc(S(=O)(=O)N(C)C)c1	HTR5A ag 9.4
Cc1ccc2cccc(OCc3ccc(F)cc3)c2n1	none
Oc1ccccc1-c1cc(C(F)(F)C(F)F)[nH]n1	HTR5A ag 11.4
Cc1sc2nc(CSC(C)C(=O)N3CCOCC3)[nH]c(=O)c2c1C (configuration not stated)	none
COc1cccc(NC(=O)CSCC(=O)O)c1	HTR5A ag 13.7
Cc1ccccc1-n1c(SCc2cccc(F)c2)nc2[nH]ncc2c1=O	HTR5A ag 14
CCCCn1c(=N)n(CC(O)COc2ccc(C)cc2)c2ccccc21 (configuration not stated)	none
Cn1c(CCC(=O)Nc2ccc(F)cc2)nc2cc(S(=O)(=O)N3CCOCC3)ccc21	none
COc1ccc(NS(=O)(=O)c2cccc(C(=O)NCC(c3ccccc3)N(C)C)c2)cc1 (configuration not stated)	none
Cc1nc2ccccc2c2oc(C(=O)Nc3ccc4c(c3)OCCO4)cc12	none
COc1cc(N2CCC(O)CC2)ccc1Nc1nnc(Cl)c(Nc2ccccc2S(C)(=O)=O)n1	HTR5A inv ctr 26
O=C(Nc1ccccc1C(=O)O)c1ccccc1	none
CCOc1ccc(NC(=O)c2ccc(NC(=S)NC3CCCCC3)cc2)cc1	HTR5A ag 9.9
CC(SC(=S)N(C)Cc1cccs1)C(=O)O (configuration not stated)	none
CCn1c(=O)c(C(=O)Nc2ncccc2O)c(O)c2ccccc21	none
O=C(COc1ccc(Cl)cc1)NCCSCc1cccc(Cl)c1	none
COC(=O)C1=C(C)N(Cc2ccccc2)C(=NCC(C)C)N[C@H]1c1cccc(C(F)(F)F)c1	none
COC(=O)c1ccccc1OCCOCCOc1cccc2cccnc12	HTR5A ag 11.3
O=C(COC(=O)c1cccnc1Cl)Nc1cccc(S(=O)(=O)N2CCOCC2)c1	HTR5A ag 12
CCOC(=O)c1ccc(NC(=O)c2cccc(S(=O)(=O)N3CCN(C(C)=O)CC3)c2)cc1	HTR5A ag 11.8
CC1CCC(=O)N(CCOc2ccccc2)CC1 (configuration not stated)	none
COc1ccccc1CC(=O)N1CCN(S(=O)(=O)c2ccccc2F)CC1	none
NC1=C(Cl)C(=O)c2ccccc2C1=O	none
Cn1c(CNC(=O)c2ccccc2F)nnc1SCC(=O)N1CCN(c2ccccc2)CC1	HTR5A ag 12.0
COc1cc(C2c3cc4c(cc3OC(NCCc3ccccc3)C2C)OCO4)cc(OC)c1OC (configuration not stated)	HTR5A ag 11
CC(C)(C)NCCC(O)c1cc(C(F)(F)F)nc2c(C(F)(F)F)cccc12 (configuration not stated)	none
CCOc1cc(C(=O)N/N=C/c2ccsc2)cc(OCC)c1OCC	HTR5A ag 14.0
O=C(NCCN1CCCCC1)c1cc(OCC(F)(F)F)ccc1OCC(F)(F)F	HTR5A ag 10
C=CCn1c(SCC(=O)Nc2ccc(C(=O)OC(C)C)cc2)nnc1-c1cccs1	HTR5A ag 9.0
CC1CCCC(C)N1C(=O)CN1c2cccc3cccc(c23)S1(=O)=O (configuration not stated)	none
COCCNC(=O)C(c1ccc(OC)cc1)N(C(=O)Cn1nnc2ccccc21)c1cccnc1 (configuration not stated)	none
FC(F)(F)c1cc(N2CCN(Cc3ccccc3)CC2)c2ccccc2n1	none
CC(OC(=O)c1ccccn1)C(=O)Nc1ccc(C(F)(F)F)cc1 (configuration not stated)	none
CN1C(=O)C2(NCCc3c2[nH]c2ccccc32)c2ccccc21 (configuration not stated)	none
CC(C)(C)NC(=O)NC(=O)COC(=O)c1cccc(F)c1	none
Cc1c(C(=O)Nc2nc3ccccc3[nH]2)oc2ccccc12	HTR5A ag 11
CC(C)c1ccc(OCC(O)CNC(C)c2ccccc2)cc1 (configuration not stated)	HTR5A ag 11.7
COC(=O)c1sc(N)c(C(=O)OC)c1COC(=O)c1c(C)noc1C	MOR-DOR inv ag 46, HTR5A inv ctr 46
Cc1ccc2nc(NC(=O)CSCc3ccccc3)sc2c1	HTR5A ag 10
COc1ccc(OCC(=O)Nc2cccc(OC)c2)cc1	none
CCN1CCN(c2ccc(NC(=O)c3ccc4c(c3)[nH]c(=O)n4Cc3ccc(F)cc3)cc2)CC1	HTR5A ag 12
Cc1c(NC(=O)/C(C#N)=C/c2ccc(-c3ccccc3Cl)o2)c(=O)n(-c2ccccc2)n1C	HTR5A ag 12
CS(=O)(=O)c1ccc(C(=O)Nc2nc(-c3ccco3)c(-c3ccco3)s2)cc1	HTR5A ag 44.5
COc1ccc(C(=O)Nc2ccc(OC)c([N+](=O)[O-])c2)cc1Br	none
CC(c1ccccc1)n1cc(C(=O)NCC2COc3ccccc3O2)nn1 (configuration not stated)	HTR5A ag 12
O=c1c2ccccc2nc(/C=C/c2ccccc2)n1CCCO	HTR5A ag 9.9
CCOC(=O)c1sc(N/N=C/c2cccc(C)c2)nc1C	none
O=C(COc1ccc2ccc(=O)oc2c1)OCc1ccccc1	HTR5A ag 12
COC(=O)c1c(NC(=O)CSc2ncn[nH]2)sc(C)c1C	HTR5A ag 12.7
O=S(=O)(NCCSCc1ccc(Cl)c(Cl)c1)c1ccc2c(c1)OCCO2	none
Nc1nc(NCC(=O)O)nc(NC2CCCCC2)c1[N+](=O)[O-]	none
COc1ccc2[nH]c(C)c(CCNC(=S)Nc3cccc(C)c3)c2c1	none
O=C(CN1CC(c2ccccc2)CC1=O)Nc1ccc2c(c1)OCO2 (configuration not stated)	HTR5A ag 13.6
COc1ccccc1OCC(=O)Nc1cccc(-c2nnc(-c3ccco3)o2)c1	none
Oc1cccc(C(=S)N2CCC(Cc3ccccc3)CC2)c1	none
CSc1ccccc1NC(=O)N1CCCC(C(=O)c2ccc3c(c2)OCO3)C1 (configuration not stated)	none
COc1ccccc1NC(=O)COC(=O)c1cc2c(s1)CCC2	none
CCOc1ccc2oc(C(=O)Nc3ccc(N4CCOCC4)cc3)c(C)c2c1	HTR5A ag 13.8
CCS(=O)(=O)C1=NN2C(=N)/C(=C\c3ccc(SCc4ccco4)o3)C(=O)N=C2S1	HTR5A ag 13
CCOc1ccc(-c2nnc(NC(=O)CCCOc3cccc(C)c3)o2)cc1	HTR5A ag 13.0
COC(=O)C1=C(C)N(Cc2ccccc2)C(=NCc2ccccc2)N[C@H]1c1cccc(C(F)(F)F)c1	HTR5A ag 13.3
C/C(=N/NS(=O)(=O)c1ccccc1)c1c[nH]c2ccccc12	HTR5A ag 12.1
CCN(CC)c1ccc(/C=N/NC(=O)Nc2nonc2N)cc1	none
O=[N+]([O-])c1ccc(S(=O)(=O)NN=Cc2ccc(Cl)c(Cl)c2)cc1	HTR5A ag 12.8
COc1ccccc1N(CC(=O)NCCSc1ccccn1)S(=O)(=O)c1ccccc1	HTR5A ag 12
